Compound activity deposited in PubChem by National Center for Advancing Translational Sciences (NCATS).
IL-1B inflam inh: blocks inflammasome-driven IL-1 beta release. THP-1 LPS/ATP IL-1B secretion, AlphaLISA, 16 h; hits give low values. hit rate 4.7% among 360,000. activity change, % at 57.5 µM. AID 743279; in the data active = activity change below about -50%; inconclusive = mostly about -30% to -49%
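Secreted IL-1B measured by AlphaLISA bead assay after 16 h compound exposure of THP-1 cells; compounds (final up to 57.5 uM) added 1 h before LPS (250 ng/mL) and ATP (1.25 mM) stimulation; lower signal means less secretion.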
HT1080NT lethal: kills 2HG-producing HT-1080-NT fibrosarcoma cells. HT-1080-NT fibrosarcoma viability, CellTiter-Glo ATP luminescence, 48 h. Potency, µM (titrated, usually from 46.1 µM), for the others: at the highest dose activity, negative = less viability, most hits filed as cytotoxic. hit rate 1.6% among 360,000. AID 686970;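 also: NT is the 2HG producing partner of a matched IDH1 knockdown line; potency is read from the fitted curve at half-maximal effect; 0% = DMSO-treated cells and -100% = media-only wells without cells; nearly all actives have a fitted effect of over 55% in size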
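HT-1080-NT; 750 cells/well; 5% FBS RPMI; 48 h compound, 37 degrees C; CellTiter-Glo luminescence; curve fitting and curve-class assignment.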
DT40 TDP1 CPT: DT40-hTDP1 cell growth loss with CPT. chicken DT40 Tdp1-/-;hTDP1 cells + 20 nM CPT, ATP luminescence, 48 h. Potency, µM (series often up to 46.2 µM), for inactives: at the top dose activity change, negative = growth inhibition, most hits filed as inhibitors. hit rate 12% among 420,000. AID 686979; also: potency is read from the fitted curve at half-maximal effect; nearly all actives have a fitted effect of over 55% in size
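Cell growth measured by CellTiter-Glo luminescence after a minimum 48 h, 37 C compound exposure with 20 nM CPT in Tdp1-knockout DT40 cells stably expressing hTDP1, seeded 400/well; qHTS titration format.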
ELG1 repair inh: inhibitors of ELG1-dependent DNA repair in HEK293T cells. hit rate 2.3% among 330,000. HEK293T ELG1-luciferase reporter, luminescence, 16 h; DNA damage induced by 5-fluorouridine. Potency, µM (series often up to 46.1 µM), for the others: at the top dose activity change, negative = inhibition, most hits filed as inhibitors; also: potency is read from the fitted curve at half-maximal effect; nearly all actives have a fitted effect of over 55% in size
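Reporter activity after DNA damage by 5-fluorouridine is monitored. Compound-treated cells incubate 16 hr at 37 °C, then ONE-Glo is added for 30 min before luminescence reading.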
HT1080 IDH1KD tx: kills HT-1080 cells with IDH1 knockdown. HT-1080 IDH1 knockdown viability, ATP luminescence, 48 h. Potency, µM (top dose mostly 46.1 µM), inactives show at the top dose activity, negative = toxicity, most hits filed as cytotoxic. hit rate 2% among 360,000. AID 686971;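 also: potency is read from the fitted curve at half-maximal effect; 0% = DMSO wells and -100% = cell-free medium wells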
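Luminescent ATP read-out (CellTiter-Glo, 10 min at room temperature) after 48 h compound exposure at 37 °C gave viability of IDH1-knockdown HT-1080 cells. Activity was normalised to DMSO and cell-free wells, then fitted as concentration-response curves.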
TDP1 cell noCPT: qHTS for Inhibitors of human tyrosyl-DNA phosphodiesterase 1 (TDP1): qHTS in cells in absence of CPT; DT40 Tdp1-/- hTDP1 cells, no CPT, ATP luminescence, 48 h; Potency, µM (highest dose often 46.2 µM), for the others: top-dose activity change, negative = growth inhibition, hits mostly inhibitors; hit rate 15% among 420,000; also: potency is read from the fitted curve at half-maximal effect; nearly all actives have a fitted effect of over 55% in size
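Luminescent ATP content (CellTiter-Glo) served as the growth readout. Knockout chicken DT40 cells expressing human TDP1 were exposed to compounds without camptothecin for a minimum 48 hr at 37 °C.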
Numbers without * were called inactive; [ ] = dose if it differs, or a comment. Only some compounds are listed: those with a hit (about 19% of all), similar ones and a draw of the others. Unless noted, calls follow the shape of the dose curve; as a rule, active = well fitted curve in the direction sought with a large enough effect; inconclusive = small, poorly fitted or top-dose-only effect, or another doubt; inactive = no such curve, though single readings can be large; an effect the other way counts as inactive or inconclusive. Unless noted, % is scaled to controls: 0 for no effect and ±100 for the full control effect.

Screening COC(=O)C1=C(c2ccc(OC)c(OC)c2)C[C@@H]2CC[C@H]1N2C(=O)N1CCC(O)CC1 returned IL-1B inflam inh 10.7, HT1080NT lethal 15.2%, DT40 TDP1 CPT -10.5%, ELG1 repair inh 17.5%, HT1080 IDH1KD tx 15.2% and TDP1 cell noCPT -13.6%.
`O=C(COc1ccc2ccccc2c1)N1CCN(Cc2c[nH]c3ccccc23)CC1` gave IL-1B inflam inh -22.8, HT1080NT lethal -28.1%, DT40 TDP1 CPT 2.06µM*, ELG1 repair inh -9.3%, HT1080 IDH1KD tx inconclusive and TDP1 cell noCPT 5.17µM*.
COc1ccc(-n2nc(C(=O)NCC(=O)N3CCC4(CC3)OCCO4)c3ccccc3c2=O)cc1OC was read as IL-1B inflam inh -2.2, HT1080NT lethal -11.6%, DT40 TDP1 CPT -4.3%, ELG1 repair inh inconclusive, HT1080 IDH1KD tx -0.9% and TDP1 cell noCPT -16.7%.
`O=C1NC(=O)C(=Cc2ccc3c(c2)OCO3)C(=O)N1` gave ELG1 repair inh 10.8%.
Cc1ccnc(NS(=O)(=O)c2ccc(N=Cc3c(O)n(C)c(=O)n(C)c3=O)cc2)n1 was read as IL-1B inflam inh 34.5, HT1080NT lethal 11.2%, DT40 TDP1 CPT 0.3%, ELG1 repair inh 12.2%, HT1080 IDH1KD tx 2.6% and TDP1 cell noCPT 5.2%.
CSc1ccccc1NC(=O)CN(C)CC(=O)c1[nH]c(C)c(C(C)=O)c1C was read as IL-1B inflam inh 18.1, HT1080NT lethal -3.1%, DT40 TDP1 CPT 14.6µM*, ELG1 repair inh 16.4µM*, HT1080 IDH1KD tx -7.6% and TDP1 cell noCPT 14.6µM*.
For O=C(c1ccc(F)cc1)N1CCC(c2nc(-c3ccc(S(=O)(=O)N4CCCC4)cc3)no2)CC1 the results were DT40 TDP1 CPT 20.6µM* and TDP1 cell noCPT 11.6µM*.
`CCOC(=O)C(O)(c1ccc(NC(=O)NC2CCCCC2)cc1)C(F)(F)F` (configuration not stated) gave IL-1B inflam inh 30.4, HT1080NT lethal -3.5%, DT40 TDP1 CPT -24.1%, ELG1 repair inh inconclusive, HT1080 IDH1KD tx inconclusive and TDP1 cell noCPT inconclusive.
NC(N)=N/N=C/c1ccc(N(c2ccccc2)c2ccccc2)cc1 was read as IL-1B inflam inh -54.8*, HT1080NT lethal inconclusive, DT40 TDP1 CPT 16.4µM*, ELG1 repair inh -7.6%, HT1080 IDH1KD tx inconclusive and TDP1 cell noCPT 18.4µM*.
Screening CC(=O)O[C@@H]1CN2CCC1CC2 returned DT40 TDP1 CPT -4.2% and TDP1 cell noCPT -6.2%.
For C=CCN1CCC2(C)c3cc(O)ccc3C[C@H]1[C@H]2C the results were DT40 TDP1 CPT 1.2% and TDP1 cell noCPT -15.8%.
`CC[C@]1(O)CC[C@H]2[C@@H]3CCC4=CCCC[C@@H]4[C@H]3CC[C@@]21C` gave DT40 TDP1 CPT 7.5µM* and TDP1 cell noCPT 5.31µM*.
Cc1ccsc1C(=O)C1CCCN(Cc2cc(C(C)C)n[nH]2)C1 (configuration not stated) was read as IL-1B inflam inh 0.0, HT1080NT lethal 1.7%, DT40 TDP1 CPT 6.0%, ELG1 repair inh -14.8%, HT1080 IDH1KD tx 0.9% and TDP1 cell noCPT inconclusive.
`Brc1ccc(-[n+]2c(-c3ccccc3)cc(-c3ccccc3)cc2-c2ccccc2)cc1` gave IL-1B inflam inh -82.8*, HT1080NT lethal 16.4µM*, DT40 TDP1 CPT 10.3µM*, ELG1 repair inh inconclusive, HT1080 IDH1KD tx 13µM* and TDP1 cell noCPT 2.59µM*.
CCCCCCn1c(=O)c(C(=O)Nc2ncccc2C)c(O)c2ccccc21 was read as IL-1B inflam inh 14.7, HT1080NT lethal inconclusive, DT40 TDP1 CPT 4.11µM*, ELG1 repair inh 0.2%, HT1080 IDH1KD tx inconclusive and TDP1 cell noCPT 1.64µM*.
`Cc1nn(Cc2ccccc2)c(C)c1C(=O)OCC(=O)NC1CCS(=O)(=O)C1` (configuration not stated) gave IL-1B inflam inh 35.1, HT1080NT lethal 16.8%, DT40 TDP1 CPT 12.2%, ELG1 repair inh -13.6%, HT1080 IDH1KD tx 21.2% and TDP1 cell noCPT -16.9%.
